# Results reported in PubChem BioAssay (EPA / NIEHS).
# Inconclusive results are not listed. Activity calls are given as the source filed them. How the source made its calls: active means hit-call score of the fitted dose curve at least 0.9, where 1 is the maximum; inconclusive means response in the unintended direction; inactive means score below 0.9.
# Columns and labels:
# [1] = STM_H9_NormalizedViability: Cytotoxicity Assessment at 120 hours in the Stemina devTOX quickPredict H9 human embryonic stem cell (hESC)-based Assay (AID 2283784)
# Summary of the method: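 CellTiter-Fluor RFU, background-subtracted, expressed relative to 0.1% DMSO neutral control by plate. Pluripotent H9 cells; treatment with daily re-dosing. Plates carried 1uM methotrexate (positive) and 5 nM methotrexate (negative) references.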
# AR (gene 367) [2] = biological target: AR (gene 367) (UniProt P10275); experiment: ACEA_AR_antagonist_80hr: ACEA Biosciences xCELLigence Real-Time Cell Analysis on Androgen Receptor Antagonism for Proliferation (AID 2283787);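 further: 22Rv1 human prostate cancer cells with growth followed by electrical impedance; hits lower the impedance growth signal relative to DMSO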
# Summary of the method: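 Measures real-time proliferation of 22Rv1 prostate cancer cells by electrode impedance at 80 hours after dosing. Test articles ran at eight concentrations (1:4 steps, top 100 uM final) in biological duplicate.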
# [3] = tested on: turtle Androgen Receptor (AR), gene 101947425; experiment: ATG_trAR_XSP1: Attagene TRANS-FACTORIAL Multi-Species (XSP1) HepG2 Assay for turtle Androgen Receptor (AR) (AID 2283786)
# Procedure: ATG_XSP1_multi-species_TRANS is a cell-based, multiplexed assay created by modifying the existing Attagene TRANS-FACTORIAL system to include a panel of nuclear receptors from some or all the following species: human (Homo sapiens), mouse (Mus musculus), frog (Xenopus laevis), zebrafish (Danio rerio), chicken (Gallus gallus), and turtle (Chrysemys picta). The ECOTOX-FACTORIAL format uses HepG2, a human liver cell line, with measurements taken at 24 hours after chemical dosing in a 24-well plate. Xsp1 included 3 nM 6-alpha-fluorotestosterone to partially stimulate the androgen receptor.ATG_trAR_XSP1 is one of 29 assay components measured or calculated from the ATG_XSP1_multi-species_TRANS assay. It is designed to make measurements of mRNA induction, a form of inducible reporter, as detected with fluorescence intensity signals by Reverse transcription polymerase chain reaction (RT-PCR) and Capillary electrophoresis technology.The assay endpoint ATG_trAR_XSP1 was analyzed in the positive analysis fitting direction relative to DMSO as the negative control and baseline of activity. […] Furthermore, this assay endpoint can be referred to as a primary readout, because this assay has produced multiple assay endpoints where this one serves a reporter gene function. […]
# [4] = biological target: Estrogen receptor beta (Homo sapiens) (UniProt Q92731); experiment: ATG_hERb_XSP1: Attagene TRANS-FACTORIAL Multi-Species (XSP1) HepG2 Assay for human Estrogen Receptor (ESR2) (AID 2283788)
# Summary of the method: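 Transient MRTU transfection of HepG2; ERβ–GAL4 TRANS format; 24 h dosing; 3 nM 6α-fluorotestosterone co-added; RNA → RT-PCR → 6-FAM primer extension → CE; activity vs DMSO.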
# [5] = biological target: GAL4 Transcription Factor (Internal Marker), GAL4 (gene 855828) (UniProt P04386); experiment: ATG_GAL4_XSP1: Attagene TRANS-FACTORIAL Multi-Species (XSP1) HepG2 Assay for GAL4 Transcription Factor (Internal Marker) (AID 2283789)
# Summary of the method: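 This background-control endpoint measures GAL4-driven reporter mRNA via RT-PCR and capillary electrophoresis of labelled fragments. Transiently transfected HepG2 cells were treated 24 h, with 3 nM 6-alpha-fluorotestosterone included, and gain-of-signal was fitted against DMSO.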
# [6] = ATG_M_06_XSP1: Attagene TRANS-FACTORIAL Multi-Species (XSP1) HepG2 Assay for M06 Transcription Factor (Internal Marker) (AID 2283790)
# Summary of the method: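 This background-control readout tracks M06 reporter mRNA, measured by RT-PCR and capillary electrophoresis. HepG2 cells transiently carrying the GAL4-UAS reporter panel were dosed for 24 h with 3 nM 6-alpha-fluorotestosterone added for partial AR stimulation; increases were scored relative to DMSO.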
# [7] = ATG_M_61_XSP1: Attagene TRANS-FACTORIAL Multi-Species (XSP1) HepG2 Assay for M61 Transcription Factor (Internal Marker) (AID 2283797)
# Procedure: ATG_XSP1_multi-species_TRANS is a cell-based, multiplexed assay created by modifying the existing Attagene TRANS-FACTORIAL system to include a panel of nuclear receptors from some or all the following species: human (Homo sapiens), mouse (Mus musculus), frog (Xenopus laevis), zebrafish (Danio rerio), chicken (Gallus gallus), and turtle (Chrysemys picta). The ECOTOX-FACTORIAL format uses HepG2, a human liver cell line, with measurements taken at 24 hours after chemical dosing in a 24-well plate. Xsp1 included 3 nM 6-alpha-fluorotestosterone to partially stimulate the androgen receptor.ATG_M_61_XSP1 is one of 29 assay components measured or calculated from the ATG_XSP1_multi-species_TRANS assay. It is designed to make measurements of mRNA induction, a form of inducible reporter, as detected with fluorescence intensity signals by Reverse transcription polymerase chain reaction (RT-PCR) and Capillary electrophoresis technology.This assay endpoint, ATG_M_61_XSP1, was analyzed in the positive analysis fitting direction relative to DMSO as the negative control and baseline of activity. Using a type of inducible reporter, measures of mRNA for gain-of-signal activity can be used to understand the background control at the transcription factor-level as they relate to the gene. Furthermore, this assay endpoint can be referred to as a secondary readout, because this assay has produced multiple assay endpoints where this one serves a background control function. To generalize the intended target to other relatable targets, this assay endpoint is annotated to the background measurement intended target family, where the subfamily is internal marker.
# Human liver HepG2 cells are transiently transfected with multiple reporter transcription units (MRTUs) in 6-well plates using FuGene 6 reagent (Roche; 3 ml FuGene/1 mg DNA). The MRTU constructs are regulated by a cis-regulating element (promoter). […] A major difference between the CIS and TRANS system is that in CIS activities of endogenous TFs are measured, whereas the TRANS assay evaluates changes in activities of exogenous, chimeric NR-Gal4 proteins. […] At the end of 24 hour incubation, total RNA was isolated using TriZol reagent (Invitrogen). The isolated RNA is then reverse-transcribed using oligo(dT) primer and Mo-MLV reverse transcriptase (Invitrogen) with DNAse I (Ambion) treatment for 30 min. […] The fragments were purified using Qiaquick PCR columns (Qiagen), analyzed on an ABI 3130xL genetic analyzer (Applied Biosystems) with peak positions identified by using a set of X-rhodamine (ROX)-labeled MapMarker1000 molecular weight standards (BioVentures). […]
# [8] = ATG_M_32_XSP1: Attagene TRANS-FACTORIAL Multi-Species (XSP1) HepG2 Assay for M32 Transcription Factor (Internal Marker) (AID 2283799)
# Summary of the method: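 Reporter transcripts from the M32 internal-control unit measured by RT-PCR, FAM labelling, HpaI digestion and capillary electrophoresis after 24 h compound exposure of transfected HepG2, 3 nM 6-alpha-fluorotestosterone included; DMSO baseline, positive-direction fit.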
# [9] = biological target: Peroxisome proliferator-activated receptor gamma (Homo sapiens) (UniProt P37231); experiment: ATG_hPPARg_XSP1: Attagene TRANS-FACTORIAL Multi-Species (XSP1) HepG2 Assay for human Peroxisome Proliferator-activated Receptor gamma (PPARg) (AID 2283800)
# Summary of the method: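 Reporter mRNA induction, measured by RT-PCR with capillary electrophoresis 24 h after dosing, scored as gain over DMSO. Transfected HepG2 cells express exogenous NR-Gal4 chimeras driving GAL4-UAS reporters; medium includes 3 nM 6-alpha-fluorotestosterone.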
# AR (gene 367) [10] = biological target: AR (gene 367) (UniProt P10275); experiment: ACEA_AR_agonist_80hr: ACEA Biosciences xCELLigence Real-Time Cell Analysis on Androgen Receptor Agonism for Proliferation (AID 2283783);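 further: hits increase impedance growth signal above DMSO baseline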
# Summary of the method: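 Impedance (RT-CES) growth signal at 80 h post-dose; 22Rv1 cells, 8-pt 1:4 series, top 100 uM final, DMSO ≤0.5%; duplicate plates; gain-of-signal fit relative to DMSO baseline.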
# AR (gene 367), sequence (P10275 whole entry, looked up): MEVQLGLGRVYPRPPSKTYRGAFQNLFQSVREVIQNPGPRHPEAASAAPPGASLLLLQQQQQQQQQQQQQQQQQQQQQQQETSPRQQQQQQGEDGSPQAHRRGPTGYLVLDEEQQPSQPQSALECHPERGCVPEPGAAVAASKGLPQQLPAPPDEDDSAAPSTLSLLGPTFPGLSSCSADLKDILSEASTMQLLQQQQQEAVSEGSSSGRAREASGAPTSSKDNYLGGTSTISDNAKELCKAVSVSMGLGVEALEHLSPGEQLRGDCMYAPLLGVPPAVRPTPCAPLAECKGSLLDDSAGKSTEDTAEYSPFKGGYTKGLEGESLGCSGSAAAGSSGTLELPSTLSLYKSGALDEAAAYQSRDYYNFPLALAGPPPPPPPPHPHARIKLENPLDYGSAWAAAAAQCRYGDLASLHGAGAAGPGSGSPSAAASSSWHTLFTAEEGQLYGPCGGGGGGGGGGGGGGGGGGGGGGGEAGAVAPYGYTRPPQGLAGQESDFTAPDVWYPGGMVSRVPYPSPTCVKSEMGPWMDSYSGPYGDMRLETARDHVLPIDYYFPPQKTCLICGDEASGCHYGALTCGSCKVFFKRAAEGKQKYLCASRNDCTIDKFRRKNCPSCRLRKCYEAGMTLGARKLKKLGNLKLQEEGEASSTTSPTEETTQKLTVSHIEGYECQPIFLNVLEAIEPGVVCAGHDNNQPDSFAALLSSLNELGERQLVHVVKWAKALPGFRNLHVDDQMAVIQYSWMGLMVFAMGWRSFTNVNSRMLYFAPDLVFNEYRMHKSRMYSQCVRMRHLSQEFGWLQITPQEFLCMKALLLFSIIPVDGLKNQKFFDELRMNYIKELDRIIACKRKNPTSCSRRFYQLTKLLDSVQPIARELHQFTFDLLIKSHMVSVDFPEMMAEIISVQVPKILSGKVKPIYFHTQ
# GAL4 Transcription Factor (Internal Marker), GAL4 (gene 855828), sequence (P04386 whole entry, looked up, the tested form may be a part): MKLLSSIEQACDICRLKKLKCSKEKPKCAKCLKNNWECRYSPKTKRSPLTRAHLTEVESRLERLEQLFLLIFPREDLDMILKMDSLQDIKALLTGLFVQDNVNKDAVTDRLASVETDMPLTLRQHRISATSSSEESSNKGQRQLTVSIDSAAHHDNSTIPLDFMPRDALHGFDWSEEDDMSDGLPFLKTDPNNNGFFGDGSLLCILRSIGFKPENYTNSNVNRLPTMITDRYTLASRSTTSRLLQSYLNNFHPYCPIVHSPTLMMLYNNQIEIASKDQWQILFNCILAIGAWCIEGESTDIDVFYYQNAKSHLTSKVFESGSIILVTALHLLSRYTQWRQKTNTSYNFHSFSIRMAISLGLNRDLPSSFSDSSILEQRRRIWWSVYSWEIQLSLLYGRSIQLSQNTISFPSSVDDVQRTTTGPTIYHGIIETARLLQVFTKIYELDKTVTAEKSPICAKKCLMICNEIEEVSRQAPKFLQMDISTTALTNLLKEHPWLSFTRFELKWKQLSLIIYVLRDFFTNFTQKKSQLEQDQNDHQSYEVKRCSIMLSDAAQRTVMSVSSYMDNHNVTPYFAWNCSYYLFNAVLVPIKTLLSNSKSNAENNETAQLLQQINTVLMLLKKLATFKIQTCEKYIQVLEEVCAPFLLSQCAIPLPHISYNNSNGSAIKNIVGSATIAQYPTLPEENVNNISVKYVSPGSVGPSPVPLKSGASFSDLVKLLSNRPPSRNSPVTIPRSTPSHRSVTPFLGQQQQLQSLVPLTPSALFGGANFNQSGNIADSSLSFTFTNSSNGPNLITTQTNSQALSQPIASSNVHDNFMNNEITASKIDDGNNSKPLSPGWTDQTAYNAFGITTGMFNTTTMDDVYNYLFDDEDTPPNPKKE
# Estrogen receptor beta (Homo sapiens), sequence (Q92731 whole entry, looked up, the tested form may be a part): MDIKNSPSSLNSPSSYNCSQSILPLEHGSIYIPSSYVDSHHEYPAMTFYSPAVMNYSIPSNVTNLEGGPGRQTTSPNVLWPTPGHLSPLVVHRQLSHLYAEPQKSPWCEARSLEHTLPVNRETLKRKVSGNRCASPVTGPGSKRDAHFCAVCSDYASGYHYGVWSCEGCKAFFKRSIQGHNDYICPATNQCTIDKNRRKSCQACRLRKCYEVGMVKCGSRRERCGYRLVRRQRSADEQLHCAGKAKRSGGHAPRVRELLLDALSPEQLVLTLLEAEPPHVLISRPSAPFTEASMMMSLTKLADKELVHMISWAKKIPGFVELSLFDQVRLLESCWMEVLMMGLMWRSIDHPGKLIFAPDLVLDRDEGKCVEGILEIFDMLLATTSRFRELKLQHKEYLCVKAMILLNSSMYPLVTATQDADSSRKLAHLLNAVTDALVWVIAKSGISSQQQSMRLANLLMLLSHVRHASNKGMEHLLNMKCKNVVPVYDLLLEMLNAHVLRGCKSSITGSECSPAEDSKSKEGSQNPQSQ
# Peroxisome proliferator-activated receptor gamma (Homo sapiens), sequence (P37231 whole entry, looked up, the tested form may be a part): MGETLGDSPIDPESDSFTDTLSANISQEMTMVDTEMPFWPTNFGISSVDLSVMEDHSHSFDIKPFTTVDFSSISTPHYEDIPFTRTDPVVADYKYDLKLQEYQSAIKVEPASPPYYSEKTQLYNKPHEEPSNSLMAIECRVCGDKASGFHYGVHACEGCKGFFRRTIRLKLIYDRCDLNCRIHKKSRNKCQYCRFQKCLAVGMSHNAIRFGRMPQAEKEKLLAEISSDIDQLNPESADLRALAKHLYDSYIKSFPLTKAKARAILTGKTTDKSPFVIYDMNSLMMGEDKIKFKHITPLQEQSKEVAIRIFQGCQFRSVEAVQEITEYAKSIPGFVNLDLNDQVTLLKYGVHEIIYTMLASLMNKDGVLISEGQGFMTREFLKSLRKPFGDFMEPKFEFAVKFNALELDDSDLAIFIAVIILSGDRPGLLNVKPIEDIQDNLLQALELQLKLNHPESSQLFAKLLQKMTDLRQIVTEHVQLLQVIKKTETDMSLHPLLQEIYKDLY
structure (smiles),measurement,setting,value
CN(C)C(=O)C1(N2CCCCC2)CCN(CC[C@@]2(c3ccc(Cl)c(Cl)c3)CN(C(=O)c3ccccc3)CCO2)CC1,AC50,[1],9.2 µM (active)
same,AC50,AR (gene 367) [2],13.6 µM (active)
Cc1c2ccccc2c(C)c2c1ccc1ccccc12,outcome,[1],inactive
same,outcome,[3],inactive
same,AC50,AR (gene 367) [2],46.5 µM (active)
same,outcome,[4],inactive
same,outcome,[5],inactive
same,outcome,[6],inactive
same,outcome,[7],inactive
same,outcome,[8],inactive
same,AC50,[9],23.2 µM (active)
CN1C(=O)CC[C@H]1c1cccnc1,outcome,[1],inactive
C[C@]12CC[C@@H]3c4ccc(O)cc4CC[C@H]3[C@@H]1CCC2=O,outcome,[6],inactive
same,outcome,[7],inactive
O=C(O)c1ccccc1C(=O)OCc1ccccc1,outcome,AR (gene 367) [10],inactive
same,outcome,AR (gene 367) [2],inactive
COCC(C)OCC(C)OCC(C)O (stereo not drawn),outcome,AR (gene 367) [10],inactive
same,outcome,AR (gene 367) [2],inactive
CCCCCCCCOC(=O)c1cc(O)c(O)c(O)c1,AC50,[1],2.44 µM (active)
CC(C)(C)c1cc(/C=C2\SC(N)=NC2=O)cc(C(C)(C)C)c1O,outcome,[1],inactive
CO[C@H]1/C=C/O[C@@]2(C)Oc3c(C)c(O)c4c(O)c(c(/C=N/N5CCN(C)CC5)c(O)c4c3C2=O)NC(=O)/C(C)=C\C=C\[C@H](C)[C@H](O)[C@@H](C)[C@@H](O)[C@@H](C)[C@H](OC(C)=O)[C@@H]1C,outcome,[1],inactive
COc1cc(C(=O)NC2CCN(C)CC2)ccc1Nc1ncc2c(n1)N(C1CCCC1)CC(F)(F)C(=O)N2C,outcome,AR (gene 367) [10],inactive
same,AC50,[1],0.0449 µM (active)
same,AC50,AR (gene 367) [2],0.0058 µM (active)
NC(=O)c1nc(-c2cccc(-c3cc(F)ccc3OCC(F)(F)C(F)(F)F)c2)n[nH]1,outcome,AR (gene 367) [10],inactive
same,AC50,[1],0.683 µM (active)
same,AC50,AR (gene 367) [2],18.4 µM (active)
CCCCOC(=O)c1ccc(O)cc1,outcome,[1],inactive
same,AC50,AR (gene 367) [2],67.9 µM (active)
OCCO,outcome,[1],inactive
same,outcome,AR (gene 367) [2],inactive
CN(C)c1ccc(C(=C2C=CC(=[N+](C)C)C=C2)c2ccc(N(C)C)cc2)cc1,AC50,[1],0.767 µM (active)
same,AC50,AR (gene 367) [2],0.167 µM (active)
CCOC(=O)O[C@H](C)OC(=O)c1ccc2c(c1)cc(C(=O)NC1CCN(C(C)C)CC1)n2Cc1cc(-c2ccc(Cl)s2)on1,outcome,[1],inactive
Clc1cc(Cl)c2c(c1)N=C1CCCCCN1C2,outcome,[1],inactive
NCc1cccc(C2CCN(C(=O)c3ccc(C#Cc4ccccc4F)o3)CC2)c1,outcome,AR (gene 367) [10],inactive
same,AC50,AR (gene 367) [2],23.5 µM (active)
CCCCCCCCCC(=O)O,outcome,AR (gene 367) [2],inactive
CN1C(=O)N(c2ccccc2Br)Cc2cnc(Nc3ccc4c(c3)OCC(CO)O4)nc21 (stereo not drawn),AC50,[1],1.81 µM (active)
Oc1ccc2ccccc2c1,outcome,AR (gene 367) [10],inactive
same,outcome,AR (gene 367) [2],inactive
CC(C)(c1cc(Br)c(O)c(Br)c1)c1cc(Br)c(O)c(Br)c1,outcome,[1],inactive
same,outcome,[3],inactive
same,outcome,[4],inactive
same,outcome,[5],inactive
same,outcome,[6],inactive
same,outcome,[7],inactive
same,outcome,[8],inactive
O=C(O)Cn1c(=O)n(Cc2ccc(Br)cc2F)c(=O)c2ccc(Cl)cc21,outcome,AR (gene 367) [2],inactive
CCCCCCCCCCCC[N+](C)(C)C,AC50,[1],8.63 µM (active)
CN(C[C@@H](CC[N+]12CCC(C3CCCCC3)(CC1)CC2)c1ccc(Cl)c(Cl)c1)C(=O)c1cc(C(F)(F)F)cc(C(F)(F)F)c1,AC50,[1],16.4 µM (active)
same,AC50,AR (gene 367) [2],7.24 µM (active)
O=c1c(-c2ccc(O)cc2)coc2cc(O)cc(O)c12,outcome,AR (gene 367) [10],inactive
same,AC50,[1],83.2 µM (active)
same,AC50,AR (gene 367) [2],65.1 µM (active)
Cc1occc1C(=O)Nc1ccc(C(=O)N2CCC(F)(F)/C(=C\C(=O)N3CCC(N4CCCCC4)CC3)c3ccccc32)cc1,outcome,AR (gene 367) [10],inactive
same,AC50,AR (gene 367) [2],42.3 µM (active)
COc1cccc([C@H](O)C2CCN(CCc3ccc(F)cc3)CC2)c1OC,outcome,[1],inactive
CC(=O)N1CCN(c2ccc(OC[C@H]3CO[C@](Cn4ccnc4)(c4ccc(Cl)cc4Cl)O3)cc2)CC1,outcome,[1],inactive
CCN(Cc1cccnc1)C(=O)c1cccc(Cl)c1[C@]1(C)C(=O)N(Cc2ccc(OC)cc2OC)c2ccc(Cl)cc21,outcome,AR (gene 367) [10],inactive
same,AC50,AR (gene 367) [2],32 µM (active)
Cc1cc(F)ccc1-c1cc(N2CC[C@@H](O)[C@H]2CO)ncc1N(C)C(=O)C(C)(C)c1cc(C(F)(F)F)cc(C(F)(F)F)c1,AC50,AR (gene 367) [2],6.76 µM (active)
Cc1cn([C@H]2C[C@H](N=[N+]=[N-])[C@@H](CO)O2)c(=O)[nH]c1=O,outcome,[1],inactive
CC/C(=C(/CC)c1ccc(O)cc1)c1ccc(O)cc1,outcome,[6],inactive
same,outcome,[7],inactive
COc1ccc2cc(S(=O)(=O)N[C@H](CC(=O)N[C@H](Cc3ccc(CN4[C@H](C)CCC[C@@H]4C)cc3)C(=O)N(C)C(C)C)c3ccc4c(c3)OCO4)ccc2c1,AC50,[1],18.9 µM (active)
Cc1ccc(C(C)C)cc1,outcome,AR (gene 367) [2],inactive
CCCCCCCCN(C)CCCCCCCC,outcome,AR (gene 367) [10],inactive
same,outcome,[1],inactive
same,outcome,AR (gene 367) [2],inactive
O=C(Nc1ccc(Cl)cc1)Nc1ccc(Cl)c(Cl)c1,outcome,AR (gene 367) [10],inactive
same,outcome,[1],inactive
same,AC50,AR (gene 367) [2],5.97 µM (active)
